Source: PubChem BioAssay (several laboratories)
Rows were chosen to be rich in hits. Some 2.1% of all compounds tested hit in one or more screens of this group.
VHR inh abs: VHR1 phosphatase inhibitors, primary screen, biochemical, absorbance, uHTS. hit rate 0.52% among 290,000. inhibition, % at 13.3 µM. recombinant VHR phosphatase, pNPP absorbance; in the data active = inhibition above about 50%
Target sequence (P51452 whole entry, looked up): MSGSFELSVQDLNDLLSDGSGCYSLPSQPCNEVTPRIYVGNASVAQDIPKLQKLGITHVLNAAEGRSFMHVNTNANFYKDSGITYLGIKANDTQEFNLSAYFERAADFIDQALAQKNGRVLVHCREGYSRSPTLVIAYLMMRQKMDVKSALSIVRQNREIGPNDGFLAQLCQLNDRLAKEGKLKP
MazEF act: activators of E. coli MazEF toxin-antitoxin RNase, primary screen, biochemical, fluorescence, uHTS. AID 504720, 2011. Endoribonuclease toxin MazF (Escherichia coli (strain K12)), P0AE70. FAM/BHQ RNA-DNA oligo cleavage fluorescence, 5 h. activation, % at 20 µM. hit rate 0.32% among 350,000; in the data active = activation above about 50%
Target sequence (P0AE70 whole entry, looked up): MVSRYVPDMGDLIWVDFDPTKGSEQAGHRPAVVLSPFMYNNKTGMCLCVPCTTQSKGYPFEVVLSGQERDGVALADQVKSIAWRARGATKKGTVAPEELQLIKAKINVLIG
PrPC surface inh: inhibitors of human cell surface prion protein PrPC, primary screen, cell-based, TR-FRET; TR-FRET read-out; Major prion protein (Homo sapiens), P04156; inhibition, % at 13.8 µM; hit rate 0.43% among 370,000; in the data active = inhibition above about 24%
BJeLR viability: MLPCN primary cell-based screen for lethality selective to Ras in HRASV12 cells; BJeLR (HRASV12) viability, CellTiter-Glo ATP luminescence, 48 h; inhibition, % (concentration not given with the values); hit rate 0.17% among 300,000; in the data active = inhibition above about 50%; inconclusive = no clear call, values can overlap the other calls
PrP 5UTR inh: inhibition of PrP 5' UTR reporter expression | cell-based PrP 5' UTR mRNA reporter, plate reader | inhibition, % (no concentration beside the values) | hit rate 0.35% among 340,000; in the data active = inhibition above about 52%
PfHsp40 rescue: rescue of yeast from PfHsp40 toxicity, primary screen, S. cerevisiae, ATP luminescence. S. cerevisiae expressing PfHsp40, growth rescue. growth rescue, % at 12.5 µM. hit rate 0.68% among 340,000. AID 504582, 2011; in the data active = growth rescue above about 28%, passing the limit was not always enough; inconclusive = no clear call, values can overlap the other calls;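 note: yeast W303a lacking pdr1 and pdr3 grown in galactose medium; growth measured after three days at 30 °C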
Numbers stand for hits; i = inactive; ? = inconclusive; nt = not tested or not shown.

SMILES	VHR inh abs	MazEF act	PrPC surface inh	BJeLR viability	PrP 5UTR inh	PfHsp40 rescue
CCOC(=O)C(C(=O)OCC)c1cc(Br)c2noc3c2c1C(=O)c1ccccc1-3	i	178.0	i	i	i	i
Cc1ccc(SCCC(=O)N2CCCC2)cc1	i	i	i	i	i	42
O=C(COc1c(F)c(F)c(C(F)(F)F)c(F)c1F)Nc1ccc(N2CCOCC2)c(Cl)c1	i	i	i	i	i	30
CCOc1ccc(/C=C2\SC(=S)N(NS(=O)(=O)c3ccc(C)cc3)C2=O)cc1OC	i	i	i	i	i	i
COc1cc2c3nnc(-c4ccc(F)cc4)c-3cn(Cc3cccc(C)c3)c2cc1OC	i	250	i	i	i	i
CC(Sc1ncnc2sccc12)C(=O)Nc1ccc(S(N)(=O)=O)cc1 (configuration not stated)	nt	i	i	nt	i	i
Cc1c(C(=O)NCc2cccnc2)sc2nc(-c3ccc(F)cc3)cn12	i	i	i	i	i	i
CC(=O)Nc1cccc(-c2nnc(-c3ccccc3)o2)c1	i	i	i	i	i	i
CNC[C@@H](Cc1ccccc1)NC[C@@H](CC1CCCCC1)NCCCc1ccccc1	i	i	i	91.6	i	i
CC1C/C(=C/c2ccccn2)C(=O)/C(=C/c2ccccn2)C1 (configuration not stated)	i	i	nt	i	i	i
Cn1nnc2cc(C(=O)N3CCN(c4ccccn4)CC3)ccc21	52.9	i	i	i	i	i
Cc1ccc(Cn2cc(COC(=O)N3CCCC3)nn2)cc1	nt	nt	i	nt	nt	nt
Cc1ccc(O)c(C(=O)c2cnc3c(c2)COc2ccc(C)cc2-3)c1	i	i	i	i	i	i
CN1CCN(C(c2ccccn2)c2cc(Cl)c3cccnc3c2O)CC1 (configuration not stated)	i	i	i	i	i	401
N#CCCCC#Cc1ccc2c(c1)COc1c3ccccc3nn1-2	nt	i	i	i	i	124
c1coc(Cn2nnnc2CN2CCN(C3CCCC3)CC2)c1	i	102.3	i	i	i	i
COc1cccc(NC(=O)CN(C)C(=O)c2ccccc2OCC(=O)Nc2cccc(C(F)(F)F)c2)c1	nt	i	i	i	i	i
O=C(COC(=O)CCSc1ccccc1)Nc1ccccc1	nt	i	i	nt	i	i
CC(C)N1C(=O)CCC1C(=O)NCc1ccc(F)cc1Cl (configuration not stated)	i	i	i	i	i	?
CCCOC(=O)CSC1=C(C#N)C(c2ccccc2Cl)CC(=O)N1 (configuration not stated)	50	i	i	i	i	i
CCCNC(=O)/C(C#N)=C1\N=C(NC(=O)c2ccco2)c2ccccc21	i	90	i	i	i	i
CC(C(=O)N/N=C/c1ccc(N(C)C)c(Br)c1)N(c1ccccc1)S(C)(=O)=O (configuration not stated)	50.3	i	i	i	i	i
CCOC(=O)NNc1ccccc1	i	i	i	i	i	62
S=C(NCc1ccco1)Nc1ccc(Cl)c(Cl)c1	i	i	i	i	i	36
CN(C)c1nc(N(C)C)nc(N(C#N)CN2C(=O)c3ccccc3C2=O)n1	52	nt	nt	i	nt	nt
SMILES	VHR inh abs	MazEF act	PrPC surface inh	BJeLR viability	PrP 5UTR inh	PfHsp40 rescue
CCn1cc(CN2CCCC(CNC(=O)COc3ccccc3OC)C2)c(C)n1 (configuration not stated)	i	i	i	i	i	i
OCCN(Cc1nc(-c2ccc3c(c2)OCO3)no1)Cc1cccs1	57.8	i	i	i	i	i
Cc1ccc(C(C)CCN2CCC(n3nccc3NC(=O)c3ccccc3)CC2)o1 (configuration not stated)	53	i	i	i	i	i
Cc1cc(=O)oc2c(C)c(OCC(=O)N3CCN(c4cccc(Cl)c4)CC3)ccc12	i	i	i	i	i	i
COc1cc(OC)c(C(=O)Nc2ccc(C(=O)c3ccccc3)cc2)cc1OC	i	i	i	i	i	154
C=CCNc1nc(N2CCOCC2)c(C#N)c2c1CN(C)CC2	i	53.8	i	i	i	i
O=C(CCCc1c[nH]c2ccccc12)NCC1COc2ccccc2O1 (configuration not stated)	52	i	i	i	i	i
CC(C)(C)c1ccc(C(=O)C2CCCN(C(=O)C3CCOCC3)C2)cc1 (configuration not stated)	i	72.7	i	i	i	i
Cc1ccc(CNC(=O)CN2C(=O)NC(C)(c3cccc(Br)c3)C2=O)cc1 (configuration not stated)	i	i	i	i	i	i
COc1cc(OC)c(C(=O)Nc2ccncc2)cc1OC	i	i	i	i	i	i
COc1ccccc1NS(=O)(=O)c1ccc(-c2cnc(C3CC3)o2)cc1	i	i	i	i	i	i
Cc1ccc(F)cc1C(=O)N1CCCCC1c1cc(C(=O)NC(C)C)no1 (configuration not stated)	nt	nt	i	nt	nt	nt
COc1cc2c3nnc(-c4ccc(F)cc4)c-3cn(Cc3cccc(F)c3)c2cc1OC	i	212	nt	nt	i	i
Cn1nnc2cc(NC(=O)N3CCN(c4ccccn4)CC3)ccc21	i	i	i	i	i	i
CN1CCc2c(C#N)c(N3CCCCC3)nc(N3CCOCC3)c2C1	nt	i	nt	i	nt	nt
C[C@H]1[C@H](c2ccccc2)OC(O)([C@H](Cc2ccccc2)NC(=O)OC(C)(C)C)CN1C (some centres not stated)	nt	nt	i	nt	nt	nt
Cc1cc(NC(=O)CCC(=O)N(Cc2ccco2)C(C(=O)NC2CCCC2)c2ccccc2C)no1 (configuration not stated)	i	55	i	i	i	i
O=C(CN1CCN(S(=O)(=O)N2CCCCCC2)CC1)Nc1ccc(Br)cc1	i	i	i	i	i	i
COc1ccc2c(C)cc(SCC(=O)Nc3cc(C(N)=O)cc(C(N)=O)c3)nc2c1	i	104	i	i	i	i
CC(=O)NC(=S)NNC(=O)CCc1ccccc1	i	i	i	i	i	i
Cc1oc(-c2ccc(Cl)cc2)nc1CN1CCCC(C(=O)N2CCN(C(=O)c3ccco3)CC2)C1 (configuration not stated)	52	i	i	i	i	i
CCn1cc(CN2CCC(n3nccc3NC(=O)c3cccc(F)c3)CC2)cn1	i	i	i	i	i	i
CCCn1nc(NC(=O)c2cccs2)c2cc3cc(C)ccc3nc21	i	i	i	i	i	48
CCC(CNc1cc(OC)cc2cccnc12)NC1CCCCC1 (configuration not stated)	54	i	i	i	i	i
C[C@@H]1C[C@H]2[C@@H](C)C(=O)N3[C@H](c4ccccc4)[C@H](C)C[C@H]3[C@@H](C)C(=O)N2[C@@H]1c1ccccc1	nt	nt	i	nt	nt	nt
O=c1c2c(-c3ccc([N+](=O)[O-])cc3)ccnc2[nH]n1-c1ccccc1	58	i	i	i	i	i
COc1ccc(Oc2c(C)oc3cc(OC(=O)N(C)C)ccc3c2=O)cc1	nt	i	i	i	i	i
